A number with no mark means an inactive call. Records with an inconclusive call do not appear. The source made the active and inactive calls. Unless noted, calls come from the whole dose curve; as a rule, active = well fitted curve in the direction sought with a large enough effect; inconclusive = small, poorly fitted or top-dose-only effect, or another doubt; inactive = no such curve, though single readings can be large; an effect the other way counts as inactive or inconclusive.

Assay [1] can be described thus: qHTS to identify inhibitors of the type 1 interferon - major histocompatibility complex class I in skeletal muscle: primary screen against the NCATS LOPAC collection (AID 1347405).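 Note: lytic HiBiT luminescence reporting HLA-B protein level; % is set by controls: 0 for no effect and ±100 for the full control effect.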 In short, it runs like this: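 Luminescence from HiBiT fused to endogenous HLA-B in CRISPR-engineered human myoblasts served as the read-out. Cells received 4.0 ng/ml IFN-beta plus compound (seven concentrations, 1:4.3 steps, highest 46 uM final) for 24 hrs before lytic detection.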
In general terms: In qHTS, concentration-response curves come from the screen itself.

The nature of assay [2]: qHTS to identify inhibitors of the type 1 interferon - major histocompatibility complex class I in skeletal muscle: primary screen against the NCATS Pharmaceutical Collection (AID 1347407).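 Note: luminescence of HiBiT knocked into endogenous HLA-B as interferon-induced MHC class I level; % is set by controls: 0 for no effect and ±100 for the full control effect.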 In short, it runs like this:
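Cells were seeded with 4 ng/ml IFN-beta, incubated 1 h, then dosed with compounds over eight 1:5 steps up to 46 uM final. After 24 h at 37 C, HiBiT lytic reagent was added and luminescence read after 10 min lysis in the dark.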

The nature of assay [3]: qHTS for inhibitors of adenylyl cyclases using a fission yeast platform: a pilot screen against the NCATS LOPAC library (AID 1347410).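 Note: plate controls were DMSO vehicle for no effect and DPI positive control for full effect.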 Summed up: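 Growth medium went into the plates first, then compounds were pinned (final up to 57 µM), then CHP2027 yeast were added. Plates were incubated overnight (18 h) at 30C in the dark, and GFP was measured by laser scanning cytometry.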

The target in assay [4] is Protein phosphatase 1D (Homo sapiens) (UniProt O15297). Briefly: Rhodamine-PBP qHTS Assay for Modulators of WT P53-Induced Phosphatase 1 (WIP1) (AID 1347425). Note: % of control where 0% means no effect. Summed up: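 The read-out is the change in Rhodamine-PBP fluorescence (f1 - f0, ex 525/em 598 nm) as Pi is released, read each minute for 11 min. Final reaction: 5 nM WIP1, 10 uM phosphopeptide VEPPL-pS-QETFS, 10 uM Rh-PBP, 50 mM Tris-HCl pH 7.5, 30 mM MgCl2. Compound was preincubated with enzyme for 1 hour at room temperature.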

Assay [5] in a line: Primary qHTS for inhibitors of La Crosse Virus (LACV) - induced cell death in SH-SY5Y cells (AID 1508616).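 Note: top concentration of the series differs between compounds; 0% = infected DMSO wells and 100% = uninfected DMSO wells; higher means more rescue of cells from virus-induced death.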 In short, it runs like this:
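Protection against LACV-induced cell death is scored in SH-SY5Y cells exposed to compounds and virus (0.01 MOI) for 6 days. Data normalized to virus-infected DMSO wells and virus-free DMSO wells.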

Assay [6] deals with Calcium and integrin-binding protein 1 (Homo sapiens) (UniProt Q99828). The experiment in a line: Validation qHTS for Identification of Calcium Integrin Binding protein 1 (CIB1) Competitor (AID 1508618). Note: % is set by controls: 0 for no effect and ±100 for the full control effect. Summed up:
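CIB1-GST (1 uM final) incubated 15 min at room temperature with compounds (up to 114 uM), then FITC-labelled alphaIIb peptide (100 nM) added. FP read (Ex 480/Em 540) after 15 min, pH 7.4 buffer containing 5 mM CaCl2.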

Assay [7] has the same target. Briefly: Primary qHTS for Identification of Calcium Integrin Binding Protein 1 (CIB1) Competitor (AID 1508620).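 Note: GST tagged CIB1 binding a fluorescein labelled alphaIIb integrin peptide tracer; top concentration of the series differs between compounds; % is set by controls: 0 for no effect and ±100 for the full control effect.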 In short, it runs like this: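 Fluorescence polarization competition: CIB1-GST (1 uM final) preincubated with compound 15 min at room temperature, then FITC-labeled alphaIIb peptide (100 nM final) added for another 15 min. Polarization read at Ex 480/Em 540.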

The nature of assay [8]: Primary qHTS for small molecule stabilizers of the endoplasmic reticulum resident proteome: Secreted ER Calcium Modulated Protein (SERCaMP) assay (AID 1508630). Note: % is set by controls: 0 for no effect and ±100 for the full control effect. Summed up: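 GLuc-SERCaMP-expressing SH-SY5Y cells, pretreated 16 h with compound, are challenged with thapsigargin to empty ER calcium stores; after 4 h, coelenterazine is added directly to the medium and luminescence is imaged.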

The nature of assay [9]: A High-Content qHTS Against Drug Library for the Identification of Small Molecules that Inhibit DYT1 Early Onset Primary Dystonia-Associated Cell Pathology (AID 1645839; calls by dose curve; note: series mostly up to about 46 µM). In short, it runs like this:
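Readout: %pathology, the punctate EGFP-TorsinA distribution from imaging, as the primary channel and cell count as the toxicity counterscreen. HEK293 Flp-In cells expressing delE TorsinA were induced with tetracycline and treated with compound for 48 h.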

Assay [10] concerns the target Cytochrome P450 2D6 (Homo sapiens) (UniProt P10635). Briefly: Cytochrome P450 family 2 subfamily D member 6 (CYP2D6) small molecule antagonists: luciferase biochemical (cell-free) qHTS assay (AID 1645840; active = well fitted curve in the direction sought with a large enough effect in the repeat runs; an effect the other way counts as inactive or inconclusive; note: nearly all actives have a fitted effect of over 55% in size; note: potency is the fitted concentration of half-maximal effect). Summed up: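 P450-Glo luminescent screen: recombinant CYP2D6 enzyme–proluciferin substrate mix preincubated with compound 10 min at room temperature, then NADPH regeneration added for 1 h at room temperature. Detection reagent added for 20 min; luciferin light read as relative luminescence units.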

For assay [11], the target named is Cytochrome P450 2C9 (Homo sapiens) (UniProt P11712). Briefly: Cytochrome P450 family 2 subfamily C member 9 (CYP2C9) small molecule antagonists: luciferase biochemical (cell-free) qHTS assay (AID 1645842; active = well fitted curve in the direction sought with a large enough effect in the repeat runs; an effect the other way counts as inactive or inconclusive; note: nearly all actives have a fitted effect of over 55% in size; note: potency is the fitted concentration of half-maximal effect). In short, it runs like this: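 Luminescence, after 20 min with luciferin detection reagent, reflected CYP2C9 turnover during a 1 h NADPH-driven reaction at 37C. Enzyme-substrate mix contained 0.4% bovine serum albumin and was preincubated with compound 10 min at room temperature.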

A further assay addresses Papain (Carica papaya) (UniProt P00784). Briefly: Primary qHTS assay for inhibitors of the protease papain (AID 1645873).
Assay [12] can be described thus: Primary qHTS for inhibitors of nuclear receptor binding SET domain protein 2 (NSD2) in an isogenic RCH-ACV NSD2 p.E1099K mutant (9B) (AID 1645876). Note: % is set by controls: 0 for no effect and ±100 for the full control effect; nearly all actives have a fitted effect of over 70% in size.
For assay [13], the target named is Protein phosphatase 1D (Homo sapiens) (UniProt O15297). Briefly: RapidFire Mass Spectrometry qHTS Assay for Modulators of WT P53-Induced Phosphatase 1 (WIP1) (AID 1347424).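 Note: amount of dephosphorylated VEPPL-S-QETFS peptide product formed by WIP1; series mostly up to about 63 µM; plate controls were DMSO wells for no effect and GSK830371 inhibitor control at 10 µM for full effect.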 In short, it runs like this: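 WIP1 (10 nM final) was preincubated 1 h at room temperature with compounds in Tris-HCl pH 7.5, 30 mM MgCl2, TCEP, EGTA, BSA; 2 uM VEPPL-pS-QETFS phosphopeptide was added for 5 min, quenched with formic acid, and dephosphorylated product quantified by RapidFire MS.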

Assay [14] in a line: Validation qHTS assay for inhibitors of Activation Induced Cytidine Deaminase (AID): UDG Counterscreen signal (AID 1347427). Note: 0% is about no effect. In short, it runs like this:
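Counterscreen read of UDG activity (2 U/mL, 4/3x) in the FRET deamination format with AID (1 uM, 4/3x), DJC20/DJC23 substrates (250 nM, 4x), 4 h at room temperature. NaOH stop, fluorescence at 560 ex/665 em.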

Assay [15] has as its target Single-stranded DNA cytosine deaminase (Homo sapiens) (UniProt Q9GZX7). The experiment in a line: Validation qHTS assay for inhibitors of Activation Induced Cytidine Deaminase (AID): AID signal (AID 1347429). Note: % is set by controls: 0 for no effect and ±100 for the full control effect. Summed up: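 Fluorescence at 540 nm excitation and 590 nm emission reports ssDNA cytosine deamination by AID, with UDG in the same well. Compound-treated reactions ran 4 hr at room temperature with DJC20/DJC23 substrate, followed by 30 min NaOH treatment.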

The nature of assay [16]: Cell Viability qHTS for small molecule stabilizers of the endoplasmic reticulum resident proteome (AID 1508629). Conditions: cell viability counter-screen, 100 nM thapsigargin for final 4 h.

Sequence of Papain (Carica papaya) (P00784 whole entry, looked up, the tested form may be a part): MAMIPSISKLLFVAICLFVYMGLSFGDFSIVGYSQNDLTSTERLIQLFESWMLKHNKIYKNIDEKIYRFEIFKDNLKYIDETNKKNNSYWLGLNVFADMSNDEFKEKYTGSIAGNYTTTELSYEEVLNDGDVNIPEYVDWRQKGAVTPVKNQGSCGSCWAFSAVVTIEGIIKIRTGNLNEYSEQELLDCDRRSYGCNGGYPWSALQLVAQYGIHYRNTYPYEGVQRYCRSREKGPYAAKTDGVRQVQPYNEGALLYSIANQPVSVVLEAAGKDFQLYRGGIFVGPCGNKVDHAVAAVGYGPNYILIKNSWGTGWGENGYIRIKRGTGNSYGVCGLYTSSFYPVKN
Sequence of Protein phosphatase 1D (Homo sapiens) (O15297 whole entry, looked up): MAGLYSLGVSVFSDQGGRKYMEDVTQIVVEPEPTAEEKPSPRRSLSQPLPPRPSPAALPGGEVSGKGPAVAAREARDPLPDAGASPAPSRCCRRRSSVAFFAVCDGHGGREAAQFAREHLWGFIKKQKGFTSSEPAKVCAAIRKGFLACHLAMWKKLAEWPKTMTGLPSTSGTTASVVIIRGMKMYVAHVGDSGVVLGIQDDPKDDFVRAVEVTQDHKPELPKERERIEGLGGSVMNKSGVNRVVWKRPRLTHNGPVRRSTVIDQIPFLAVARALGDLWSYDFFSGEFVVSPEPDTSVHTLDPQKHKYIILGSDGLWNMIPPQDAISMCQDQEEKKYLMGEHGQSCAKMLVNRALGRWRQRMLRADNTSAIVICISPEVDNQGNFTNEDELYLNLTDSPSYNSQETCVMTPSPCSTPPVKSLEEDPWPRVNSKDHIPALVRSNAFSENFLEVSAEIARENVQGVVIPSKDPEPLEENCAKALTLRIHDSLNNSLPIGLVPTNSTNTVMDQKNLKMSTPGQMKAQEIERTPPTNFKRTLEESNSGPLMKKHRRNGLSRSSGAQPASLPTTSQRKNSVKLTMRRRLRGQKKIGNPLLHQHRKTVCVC
Sequence of Calcium and integrin-binding protein 1 (Homo sapiens) (Q99828 whole entry, looked up): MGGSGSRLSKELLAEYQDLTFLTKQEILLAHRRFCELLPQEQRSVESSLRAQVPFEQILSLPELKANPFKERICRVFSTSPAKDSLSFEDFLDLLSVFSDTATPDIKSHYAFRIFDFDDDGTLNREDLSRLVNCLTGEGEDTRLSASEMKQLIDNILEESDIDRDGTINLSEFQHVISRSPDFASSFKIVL
Sequence of Single-stranded DNA cytosine deaminase (Homo sapiens) (Q9GZX7 whole entry, looked up): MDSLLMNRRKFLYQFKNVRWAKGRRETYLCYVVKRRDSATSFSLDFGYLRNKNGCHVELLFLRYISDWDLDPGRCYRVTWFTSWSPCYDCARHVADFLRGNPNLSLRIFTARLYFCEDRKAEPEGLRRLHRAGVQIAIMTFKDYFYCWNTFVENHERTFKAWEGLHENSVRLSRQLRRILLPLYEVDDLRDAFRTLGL
Sequence of Cytochrome P450 2C9 (Homo sapiens) (P11712 whole entry, looked up): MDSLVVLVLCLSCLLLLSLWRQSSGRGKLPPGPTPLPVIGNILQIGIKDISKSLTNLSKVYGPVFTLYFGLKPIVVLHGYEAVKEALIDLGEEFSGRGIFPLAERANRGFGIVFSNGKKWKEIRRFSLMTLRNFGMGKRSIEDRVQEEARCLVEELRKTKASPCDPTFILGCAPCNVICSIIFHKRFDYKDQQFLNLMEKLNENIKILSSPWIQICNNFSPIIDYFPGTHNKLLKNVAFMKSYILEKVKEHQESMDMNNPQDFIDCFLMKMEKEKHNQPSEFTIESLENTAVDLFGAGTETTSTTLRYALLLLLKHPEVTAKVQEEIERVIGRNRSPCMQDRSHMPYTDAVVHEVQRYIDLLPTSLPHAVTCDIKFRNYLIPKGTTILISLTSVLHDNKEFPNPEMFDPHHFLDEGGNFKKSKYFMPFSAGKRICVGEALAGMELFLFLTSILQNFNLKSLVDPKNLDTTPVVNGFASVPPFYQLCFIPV
Sequence of Cytochrome P450 2D6 (Homo sapiens) (P10635 whole entry, looked up): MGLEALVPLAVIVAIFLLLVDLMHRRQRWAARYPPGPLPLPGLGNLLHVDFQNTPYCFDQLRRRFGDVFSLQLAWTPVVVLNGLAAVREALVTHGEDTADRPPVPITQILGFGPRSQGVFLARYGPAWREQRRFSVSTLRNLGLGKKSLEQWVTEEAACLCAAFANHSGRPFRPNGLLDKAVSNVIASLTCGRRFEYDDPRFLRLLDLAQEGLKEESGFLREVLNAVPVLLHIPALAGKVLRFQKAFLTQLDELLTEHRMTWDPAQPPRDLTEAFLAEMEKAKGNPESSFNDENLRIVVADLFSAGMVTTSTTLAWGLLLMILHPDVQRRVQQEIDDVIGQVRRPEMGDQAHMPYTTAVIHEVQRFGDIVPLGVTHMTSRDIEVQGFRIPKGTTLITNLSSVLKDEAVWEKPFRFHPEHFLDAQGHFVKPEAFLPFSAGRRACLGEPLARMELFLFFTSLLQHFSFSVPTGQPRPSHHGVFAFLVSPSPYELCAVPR

With `Brc1c(NC2=NCCN2)ccc2nccnc12`, the Potency result in [1], in assay [2], in assay [5], in [7], in assay [8] and in assay [9] was “inactive” throughout. Further, the Potency entry (in assay [11]; in the assay with Papain (Carica papaya); in [12]) was “inactive” throughout. The result in assay [3], in assay [4] and in assay [6] was inactive. In addition, the Potency in assay [10] was 21.9 µM (active).
Take `COc1cc(Cc2cnc(N)nc2N)cc(OC)c1OC`: the Potency entry in assay [1], in assay [13], in [15], in [5], in assay [7] and in assay [9] was “inactive” in each case. For the same compound, the Potency result in [10] and in assay [11] was “inactive” each time. The call in assay [3], in [4], in [14] and in [6] was inactive.
Consider `c1ccc2c(c1)CCCC2C1=NCCN1` (centres undefined), for which the Potency entry in assay [1], in assay [13], in assay [15], in assay [5], in [7] and in assay [8] was “inactive” in each case. Also, the Potency result (in assay [9]; with Papain (Carica papaya); in [12]) was “inactive” throughout. Besides, the outcome in assay [3], in assay [4], in [14] and in assay [6] was inactive.
On to `Cc1nc2sccn2c(=O)c1CCN1CCC(=C(c2ccc(F)cc2)c2ccc(F)cc2)CC1`, for which the Potency result (in assay [1]; in assay [13]; in [15]; in assay [5]; in [7]; in the assay with Papain (Carica papaya)) was “inactive” each time. Also, the compound was classed as inactive in [3], in assay [4] and in assay [14]. The max response in [16] is -2.38%. Also, the Potency in [10] was 3.09 µM (active).
Regarding `COc1ccc(CCN(C)CCCC(C#N)(c2cc(OC)c(OC)c(OC)c2)C(C)C)cc1OC` (centres undefined), the Potency result in assay [1], in assay [13], in assay [15], in assay [5], in [7] and in [8] was “inactive” in each case. The Potency entry (in [9]; with Papain (Carica papaya)) was “inactive” each time. Also, the result in assay [3], in assay [4] and in [6] was inactive.
`Cc1nc2c([nH]1)c(=O)n(C)c(=O)n2Cc1ccco1`: the Potency result in [1], in assay [13], in assay [15], in [5], in assay [7] and in [8] was “inactive” in each case. Further, the Potency result (in [9]; in assay [11]; with Papain (Carica papaya)) was “inactive” throughout. For the same compound, the result in [3], in assay [4], in assay [14] and in [6] was inactive.
Regarding `C#CCN(C)CCCOc1ccc(Cl)cc1Cl`, the Potency result in assay [1], in assay [13], in assay [15], in assay [5], in assay [7] and in [8] was “inactive” each time. The Potency result (in [9]; with Papain (Carica papaya); in assay [12]) was “inactive” each time. Moreover, the compound was classed as inactive in assay [3], in [4], in [14] and in assay [6]. In addition, the Potency was 1.55 µM (active) in [10] and 30.9 µM (active) in [11].
Take `CN1C[C@H](C(=O)N[C@]2(C)O[C@@]3(O)[C@@H]4CCCN4C(=O)[C@H](Cc4ccccc4)N3C2=O)C[C@@H]2c3cccc4[nH]cc(c34)C[C@H]21`: the Potency result (in assay [1]; in assay [13]; in assay [15]; in assay [5]; in assay [7]; with Papain (Carica papaya)) was “inactive” in each case. The compound was called inactive in [3], in assay [4] and in [14].
`COCCc1ccc(OCC(O)CNC(C)C)cc1` (centres undefined): the Potency entry in assay [1], in assay [13], in assay [15], in assay [5], in assay [7] and in assay [8] was “inactive” throughout. For the same compound, the Potency result (in assay [9]; with Papain (Carica papaya); in assay [12]) was “inactive” each time. Besides, the call in assay [3], in assay [4] and in assay [6] was inactive.
